Compound activity deposited in PubChem by National Center for Advancing Translational Sciences (NCATS).
CHX counter: affects cycloheximide protein synthesis inhibition readout, counter-screen; cell reporter, cycloheximide protein synthesis inhibition counterscreen; hit rate 12% among 300,000; max response, %; in the data active = max response mostly above about 13%, no sharp cut-off; inactive = mostly below about 14%; note: read at 38.3 µM for the half of the compounds with a filed dose
HCV inhibitor: blocks hepatitis C virus; hit rate 3.4% among 340,000; Potency, µM (titrated, usually from 41.8 µM), hits mostly inhibitors; AID 651820; Huh7.5.1 HCVcc-Cre infection, luciferase reporter, 44 h
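Infectious HCVcc-Cre (~0.5 moi) was added to cells just after compound, with cells seeded 4 h earlier at 1,000 per well. Luciferase activity after 44 h culture reported infection; substrate was incubated 15 min at room temperature before reading.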
HCMV inh: human cytomegalovirus inhibition; HFF cells, HCMV-luciferase reporter, 72 h; hits give low values; activity change, negative = inhibition, % at 57.5 µM; hit rate 4.5% among 410,000; AID 1259415; in the data active = activity change below about -60%; inconclusive = no clear call, values can overlap the other calls; inactive = above about -39%
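Two compound doses tested in HFFs infected with HCMV-luciferase, MOI 1 PFU/cell, 72 h at 37C. Lysate luminescence read with OneGlo; data normalized against buffer-only and 10uM Salinomycin inhibitor controls.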
Pf growth 48h: inhibits P. falciparum growth in the first generation, 48 h; AID 504832; P. falciparum luciferase growth in erythrocytes, 48 h; hit rate 5.9% among 310,000; Potency, µM (highest dose often 28.7 µM), actives largely listed as inhibitors
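Cell-based growth assay: transgenic P. falciparum expressing firefly luciferase, cultured in red cells within RPMI 1640 containing 0.5% w/v Albumax, 24 mM bicarbonate and gentamycin. A drop in luciferase activity indicates inhibition.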
Shiga toxin inh: Shiga toxin inhibition. Vero cells, Shiga toxin protein synthesis inhibition reporter. inhibition, % at 38.7 µM. hit rate 9.2% among 290,000; in the data active = inhibition mostly above about 28%, no sharp cut-off; inactive = mostly below about 43%
Pf growth 96h: inhibits malaria parasite growth, 96 h | Potency, µM (doses to about 28.7 µM), actives largely listed as inhibitors | AID 504834 | hit rate 6.9% among 320,000 | P. falciparum luciferase reporter growth, 96 h
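Delayed-death screen, second-generation endpoint: infected erythrocytes, 2% hematocrit, 0.05% parasitemia final; 96 hours at 37 C, 5% CO2; luciferase detection reagent; luminescence decrease equals reduced growth.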
Numbers stand for hits; n = inactive; u = inconclusive; x = no result given; + = active, no number; [ ] = remark or other dose. Most compounds without a hit are left out; they make up all but 21% or so of the library. Unless noted, calls come from the whole dose curve; as a rule, active = well fitted inhibition curve with a large enough effect; inconclusive = small, poorly fitted or top-dose-only effect, or another doubt; inactive = no such curve, though single readings can be large or run the other way.

SMILES | CHX counter | HCV inhibitor | HCMV inh | Pf growth 48h | Shiga toxin inh | Pf growth 96h
CCOc1ccc(N2Cc3ncccc3C2=O)cc1 | 47 | n | n | n | 137 | n
O=C(Nc1ccccc1-c1nnc(SCc2ccc(Cl)cc2)o1)c1ccccc1 | n | n | n | 13µM | n | n
COc1ccc(CNC(=O)CS(=O)(=O)c2cccc3nsnc23)cc1 | x | x | n | x | x | x
CC1CCc2c(sc(NC(=O)/C=C/c3cccs3)c2C(=O)O)C1 (centres undefined) | n | u | n | n | n | 9.28µM
COC(=O)c1cc(NC(=O)CC2SC(=Nc3ccccc3)N(CCc3c[nH]c4ccccc34)C2=O)cc(C(=O)OC)c1 (centres undefined) | n | 4.5µM | n | 13µM | n | 1.7µM
CC(C)(C)C(=O)Nc1nnc(SCc2ccc(F)cc2)s1 | 22 | n | n | x | n | n
CCn1ccnc1CN(C)Cc1cn(-c2cccc(C)c2)nc1-c1cccc(F)c1 | n | 3.5µM | n | u | n | u
FC(F)(F)c1cc(CCN2CCNC[C@@H]2CC2CCCCC2)cc(C(F)(F)F)c1 | x | u | -99 | x | x | x
CCOC(=O)c1c(NC(=O)C(C)N2CCN(C(=O)c3ccco3)CC2)sc2c1CCCC2 (centres undefined) | 18.8 | 10µM | n | x | n | u
O=C1CC(c2cccc(O)c2)c2c(nc(SCc3ccccc3F)[nH]c2=O)N1 (centres undefined) | x | x | n | x | x | x
COc1ccc(-c2c(-c3ccccc3OC)sc3ccccc23)cc1F | x | x | n | x | x | x
C=CCNC(=S)N1N=C(c2ccco2)CC1c1ccco1 (centres undefined) | x | n | n | x | x | x
CCOc1ccc(-c2ccc(CO)o2)cc1N | x | x | n | x | x | x
CCOC(=O)c1c(NC(=O)C(c2ccccc2)c2ccccc2)sc2c1C1CCN2CC1 | n | u | -65 | 2.1µM | n | u
COc1ccc(C2C(C#N)=C(C)NC3=C2C(=O)c2ccccc23)cc1 (centres undefined) | n | n | u | n | n | u
Cn1cc(-c2cc3n(n2)CCC(=O)N3CCCC(=O)Nc2ccc(F)cc2F)c2ccccc21 | x | x | n | x | x | x
COc1cccc(-c2nn(C)c3sc(C(=O)NCc4ccccn4)cc23)c1 | n | 10µM | n | u | n | n
COc1ccc(CN2C(=O)C(CC(=O)NCCc3ccccn3)CC(C(=O)N3CCOCC3)=C2C)cc1 (centres undefined) | x | x | n | x | x | x
CCOC(=O)N1CCN(C(=O)CSCC(=O)Nc2nc(-c3ccc(C)cc3)cs2)CC1 | n | 11µM | n | u | n | u
Cc1ccc(C(=O)COc2ccccc2C(=O)Nc2ccccc2)cc1 | n | 16µM | n | n | n | n
CCCCOc1ccc(C(=O)NCCc2sc3nc(-c4ccc(OC)cc4)nn3c2C)cc1 | x | x | n | x | x | x
COc1ccccc1CNC(=O)CN1C(=O)c2ccc([N+](=O)[O-])cc2C1=O | n | n | n | n | n | n
O=C(O)Cc1ccc(NS(=O)(=O)c2ccc3ccccc3c2)cc1 | n | n | n | x | n | n
CCOC(=O)c1nnn(-c2nonc2N)c1-c1ccc(C)cc1 | n | n | n | 15µM | n | n
COC(=O)c1cc(=O)nc(NN=C2c3ccccc3-c3ccccc32)s1 | x | x | -65.6 | x | x | x
SMILES | CHX counter | HCV inhibitor | HCMV inh | Pf growth 48h | Shiga toxin inh | Pf growth 96h
Cc1cc(C)n(-c2nnc3n2N=C(c2c[nH]c4ccccc24)CS3)n1 | n | u | n | u | n | n
CCc1ccc(CNC(=O)C2CCN(c3nc4ccccc4nc3C(F)(F)F)CC2)cc1 | x | x | n | x | x | x
CSc1ccccc1NC(=O)Cn1nc([N+](=O)[O-])c(Cl)c1C | n | n | n | n | n | n
COc1ccc2[nH]c(C)c(CCNC(=S)Nc3ccc(C)cc3)c2c1 | n | u | -68 | u | n | u
O=C(c1cccc(NS(=O)(=O)c2ccc(Br)cc2)c1)N1CCCCC1 | x | n | n | n | x | n
O=C(CCCN1C(=O)C(c2ccccc2)Oc2cccnc21)Nc1ccccc1Cl (centres undefined) | n | n | n | n | n | u
O=C1/C(=C/c2ccccc2O)SC(=S)N1Cc1cccnc1 | n | n | -78 | n | n | n
O=C(CCn1cnc2onc(-c3ccc(F)cc3)c2c1=O)N1CCN(c2cccc(Cl)c2)CC1 | x | x | n | x | x | x
COc1ccc(N2CC(NC(=O)c3ccc4ccccc4c3)CC2=O)cc1OC (centres undefined) | x | n | n | n | x | n
CCOC(=O)c1oc2c(c1C)C(=O)CCC2 | n | n | n | n | n | n
